Source: ChEMBL document CHEMBL1961873, “Compounds: GSK PKIS; Assays: Nanosyn kinase panel” (2012)

These molecules were tested on Tyrosine-protein kinase ABL1 (Homo sapiens), P00519 [H396P]. Conditions: at 1 µM.
Molecule `CN1CCN(C(=O)c2ccc(NC(=O)Nc3ccc(N(C)c4ccnc(Nc5ccc(CS(C)(=O)=O)cc5)n4)cc3)cc2)CC1` has an inhibition of 67.8%. `CC(C)c1ccc2c(c1)NC(=O)/C2=N/Nc1ccc(S(N)(=O)=O)cc1` gave an inhibition of 33.7%. Molecule `C[C@@H](Oc1cc(-n2cnc3ccc(OC[C@@H](O)CO)cc32)sc1C(N)=O)c1ccccc1Cl` has an inhibition of 9.51%. `CN(C)CCCn1c(-c2nonc2N)nc2cnccc21` showed an inhibition of 1.22%. Molecule `O=C1Nc2ccc(-c3cccnc3)cc2C1=Cc1cc(Br)c(O)c(Br)c1` has an inhibition of 7.14%. For `CC(C)c1ccc(Nc2nccc(-c3cnn4ncccc34)n2)cc1`, the inhibition was 8.88%. In the case of `N#Cc1cccc(Nc2nccc(-c3cnn4ncccc34)n2)c1`, the inhibition is reported as 51.8%. With `Cc1ccc(NC(=O)CC2CC2)cc1-c1ccc(C(=O)NCC2CC2)cc1` the inhibition was 3.96%. With `Cc1ccc2c(c1)/C(=N/Nc1ccc(S(N)(=O)=O)cc1)C(=O)N2` the inhibition was 5.97%. With `CCS(=O)(=O)c1ccc(OC)c(Nc2nccc(N(C)c3ccc4c(C)n[nH]c4c3)n2)c1` the inhibition was 90.5%. With `Nc1nccc(-c2c(-c3ccc(F)cc3)nn3cc(C(F)(F)F)ccc23)n1` the inhibition was -0.33%. For `N#Cc1c(NC(=O)c2ccccc2F)sc2c1CCCC2`, the inhibition was -1.4%. `Cc1cc(Cl)cc2c1NC(=O)C2=NNc1ccc(S(N)(=O)=O)cc1` gave an inhibition of 8.01%. Molecule `c1ccc(Cc2nc3ccc(Nc4ncnc5ccccc45)cc3[nH]2)cc1` has an inhibition of 3.84%. `Cc1ccc(O)cc1Nc1ccnc2ccc(S(C)(=O)=O)cc12` was tested, and the inhibition was 96.4%. For `COc1cc(/C=N/Nc2ncnc3c2cnn3C(C)C)ccc1O`, the inhibition was 80.7%. In the case of `FC(F)(F)c1ccc(-c2nn3ncccc3c2-c2ccnc(Nc3ccc4c(c3)OCCO4)n2)cc1`, the inhibition is reported as 8.02%. `Nc1ccc(C#Cc2cncnc2Nc2ccc(OCc3cccc(F)c3)c(Cl)c2)cc1` showed an inhibition of 2.72%. Molecule `COc1cc2ncn(-c3cc(OCc4ccccc4S(C)(=O)=O)c(C#N)s3)c2cc1OC` has an inhibition of 49.5%. Work on `NS(=O)(=O)c1ccc(NC=C2C(=O)Nc3ccc4ncsc4c32)cc1` yielded an inhibition of 46.7%. Work on `Nc1nccc(-c2c(-c3ccc(F)cc3)ncn2CCCN2CCOCC2)n1` yielded an inhibition of 4.57%. `O=C1Nc2ccccc2/C1=C/Nc1ccc2[nH]c(=O)[nH]c2c1` gave an inhibition of 23.4%. Molecule `Cc1ccc(C(=O)NC2CC2)cc1-c1ccc2[nH]ncc2c1` has an inhibition of 1.02%. For `COC(=O)c1cncc(/C=C/c2c(C)cc(O)cc2C)c1`, the inhibition was 60%. Molecule `COc1cc(Nc2nccc(-c3cnn4ncccc34)n2)cc(OC)c1` has an inhibition of 59.5%. `COc1ccc2ncnc(Nc3ccc(OCc4ccccc4)cc3)c2c1` showed an inhibition of 4.61%. `CCn1c(-c2nonc2N)nc2ccc(F)cc21` was tested, and the inhibition was 4.61%. Molecule `NC(=O)c1cccc(Nc2nccc(Nc3cccc(F)c3)n2)c1` has an inhibition of 56.1%. `CN(C)C(=O)O[C@H]1CN[C@H](C#Cc2cc3ncnc(Nc4ccc(OCc5cccc(F)c5)c(Cl)c4)c3s2)C1` showed an inhibition of -0.36%. With `COc1cc2ncnc(Nc3ccc(C)c(O)c3)c2cc1OC` the inhibition was 87.4%. Molecule `COc1cccc(-n2ncc3c(N/N=C/c4ccc(C)cc4)ncnc32)c1` has an inhibition of 73.5%. Molecule `COC(=O)c1ccc2c(c1)C(=Cc1cc(Br)c(O)c(Br)c1)C(=O)N2` has an inhibition of 14.9%. Molecule `Cc1ccc(Nc2ccnc(Nc3cccc(C(N)=O)c3)n2)cc1O` has an inhibition of 94.4%. `NS(=O)(=O)c1ccc(-c2cc3ccncc3cc2OCc2ccccc2)cc1` gave an inhibition of 6.67%.

These molecules were tested on Tyrosine-protein kinase ABL1 (Homo sapiens), P00519 [M351T]. Conditions: at 0.1 µM.
Molecule `CN1CCN(C(=O)c2ccc(NC(=O)Nc3ccc(N(C)c4ccnc(Nc5ccc(CS(C)(=O)=O)cc5)n4)cc3)cc2)CC1` has an inhibition of 24.1%. With `CC(C)c1ccc2c(c1)NC(=O)/C2=N/Nc1ccc(S(N)(=O)=O)cc1` the inhibition was 7.06%. Work on `C[C@@H](Oc1cc(-n2cnc3ccc(OC[C@@H](O)CO)cc32)sc1C(N)=O)c1ccccc1Cl` yielded an inhibition of 1.32%. In the case of `CN(C)CCCn1c(-c2nonc2N)nc2cnccc21`, the inhibition is reported as 1.53%. `O=C1Nc2ccc(-c3cccnc3)cc2C1=Cc1cc(Br)c(O)c(Br)c1` was tested, and the inhibition was 4.37%. Molecule `CC(C)c1ccc(Nc2nccc(-c3cnn4ncccc34)n2)cc1` has an inhibition of 1.81%. Molecule `N#Cc1cccc(Nc2nccc(-c3cnn4ncccc34)n2)c1` has an inhibition of 16.2%. Molecule `Cc1ccc(NC(=O)CC2CC2)cc1-c1ccc(C(=O)NCC2CC2)cc1` has an inhibition of 4.32%. For `Cc1ccc2c(c1)/C(=N/Nc1ccc(S(N)(=O)=O)cc1)C(=O)N2`, the inhibition was 0.64%. In the case of `CCS(=O)(=O)c1ccc(OC)c(Nc2nccc(N(C)c3ccc4c(C)n[nH]c4c3)n2)c1`, the inhibition is reported as 54%. `Nc1nccc(-c2c(-c3ccc(F)cc3)nn3cc(C(F)(F)F)ccc23)n1` gave an inhibition of 1.15%. `N#Cc1c(NC(=O)c2ccccc2F)sc2c1CCCC2` showed an inhibition of 0.7%. `Cc1cc(Cl)cc2c1NC(=O)C2=NNc1ccc(S(N)(=O)=O)cc1` gave an inhibition of -0.27%. Molecule `c1ccc(Cc2nc3ccc(Nc4ncnc5ccccc45)cc3[nH]2)cc1` has an inhibition of 0.27%. `Cc1ccc(O)cc1Nc1ccnc2ccc(S(C)(=O)=O)cc12` showed an inhibition of 90.6%. For `COc1cc(/C=N/Nc2ncnc3c2cnn3C(C)C)ccc1O`, the inhibition was 34.7%. `FC(F)(F)c1ccc(-c2nn3ncccc3c2-c2ccnc(Nc3ccc4c(c3)OCCO4)n2)cc1` showed an inhibition of 1.83%. `Nc1ccc(C#Cc2cncnc2Nc2ccc(OCc3cccc(F)c3)c(Cl)c2)cc1` gave an inhibition of -1.21%. Work on `COc1cc2ncn(-c3cc(OCc4ccccc4S(C)(=O)=O)c(C#N)s3)c2cc1OC` yielded an inhibition of 9.97%. For `NS(=O)(=O)c1ccc(NC=C2C(=O)Nc3ccc4ncsc4c32)cc1`, the inhibition was 10.9%. `Nc1nccc(-c2c(-c3ccc(F)cc3)ncn2CCCN2CCOCC2)n1` showed an inhibition of 0.51%. In the case of `O=C1Nc2ccccc2/C1=C/Nc1ccc2[nH]c(=O)[nH]c2c1`, the inhibition is reported as 4.2%. For `Cc1ccc(C(=O)NC2CC2)cc1-c1ccc2[nH]ncc2c1`, the inhibition was 1.39%. Molecule `COC(=O)c1cncc(/C=C/c2c(C)cc(O)cc2C)c1` has an inhibition of 15.9%. `COc1cc(Nc2nccc(-c3cnn4ncccc34)n2)cc(OC)c1` gave an inhibition of 13.7%. Molecule `COc1ccc2ncnc(Nc3ccc(OCc4ccccc4)cc3)c2c1` has an inhibition of -1.29%. `CCn1c(-c2nonc2N)nc2ccc(F)cc21` was tested, and the inhibition was 2.2%. `NC(=O)c1cccc(Nc2nccc(Nc3cccc(F)c3)n2)c1` was tested, and the inhibition was 9.02%. `CN(C)C(=O)O[C@H]1CN[C@H](C#Cc2cc3ncnc(Nc4ccc(OCc5cccc(F)c5)c(Cl)c4)c3s2)C1` showed an inhibition of 0.95%. `COc1cc2ncnc(Nc3ccc(C)c(O)c3)c2cc1OC` showed an inhibition of 42.5%. `COc1cccc(-n2ncc3c(N/N=C/c4ccc(C)cc4)ncnc32)c1` showed an inhibition of 25.4%. `COC(=O)c1ccc2c(c1)C(=Cc1cc(Br)c(O)c(Br)c1)C(=O)N2` gave an inhibition of 0.64%. For `Cc1ccc(Nc2ccnc(Nc3cccc(C(N)=O)c3)n2)cc1O`, the inhibition was 74.4%. Work on `NS(=O)(=O)c1ccc(-c2cc3ccncc3cc2OCc2ccccc2)cc1` yielded an inhibition of 3.16%.
